# Results published in PubChem BioAssay (EPA / NIEHS).
# Activity calls are given as the source filed them. How the source made its calls: active means hit-call score of the fitted dose curve at least 0.9, where 1 is the maximum; inactive means score below 0.9.
# Read-out: growth arrest and DNA damage 45 (GADD45B), GADD45B (gene 4616)
# Experiment: LTEA_HepaRG_GADD45B: Life Technologies and Expression Analysis (LTEA) Assay for growth arrest and DNA damage 45 (GADD45B) using HepaRG (AID 2283461)
# Conditions: mRNA level, 48 h; actives raise or lower the signal
# Protocol: LTEA_HepaRG is a cell based, multiplexed-readout assay that uses HepaRG, a human liver cell line, with measurements taken at 48 hours after chemical dosing on a 96-well plate.LTEA_HepaRG_GADD45B is one of 102 assay component(s) measured in the LTEA HepaRG cell culture assay. It is a marker of Cell proliferation, survival, death.Data from the assay component LTEA_HepaRG_GADD45B was analyzed into 1 endpoint. This assay endpoint, LTEA_HepaRG_GADD45B, was analyzed with bidirectional fitting relative to DMSO as the negative control and baseline of activity. Using a type of inducible reporter, measures of mRNA induction for gain or loss-of-signal activity can be used to understand regulation of transcription factor activity. To generalize the intended target to other relatable targets, this assay endpoint is annotated to the mutagenicity response intended target family, where the subfamily is Cell proliferation, survival, death.
# A total of 1060 chemcials from the ToxCast library were tested in eight-point concentration-response experiments. Cell culture and cytotoxicity assays were conducted at Thermo Fisher Scientific's Custom Services facility (Madison, WI). A single lot of human HepaRG cells (Thermo Fisher Scientific, Frederick, MD) was used for the cell culture experiments. 96-well format collagen type I coated plates of human HepaRG cells were prepared using established methods. Briefly, cryopreserved HepaRG cells were thawed, plated at a density of approximately 100,000 cells/well in HepaRG Thaw, Plate, and General Purpose media (HPRG770, Thermo Fisher Scientific), and incubated for 48 hours. 0.5% DMSO was selected as vehicle control to balance the requisite need of DMSO in HepaRG cultures to maintain differentiation (for example, baseline metabolism, proportions of hepatocytes vs. cholangiocytes), while enabling further hepatic receptor pathway activation (for example, PXR and CAR) in response to chemical exposure. 48 hours after plating, the culture medium was replaced with HepaRG Serum-Free Incudtion Media. Cells were exposed to each test chemical in duplicate and maintained in CO2 incubators for another 48 hours. Chemical plates were thawed to room temperature and 200x concentrations of treatment groups were prepared. 8-point conentration-reponse curves were made with the highest exposure at 100 uM, followed by half-log dilutions, all in 0.5% DMSO. Each test plate contained variouse controls, induction positive controls (1mM phenobarbital), cytotoxicity positive controls ([…] aflatoxin B1), vehicle controls (0.5% DMSO), and total lysis controls (0.5% DMSO). Cell morphology images were taken using an Essen IncuCyte FLR automated microscope, with six 96-well plates imaged in about 24 minutes. Images were captured and exported and JPEG files. Spent culture media was transfered to black-well plates for the LDH assay, and remaining media was sorted at -80 C for later use. Cells were treated with RLT buffer and frozen until shipped for gene expression analysis. Total RNA was isolated from the cell suspension in 75 uL of Buffer RLT (Qiagen, Germantown, MD 20874) by Quintiles/Expression Analysis (Durham, NC) using a custom isolation procedure. Total RNA from each plate well was transferred to a preamplification plate. Fluidigm's 96.96 Dynamic ArrayTM (Fluidigm, Amsterdam, the Netherlands) technology was used for gene expression analyses by quantitative reverse transcription polymerase chain reaction (qRT-PCR, performed by Quintiles/Expression Analysis, Durham, NC)89. Standard TaqManTM Assays (Applied Biosystems/ThermoFisher Scientific, Foster City, CA) were used to assess the expression of 93 genes selected based on their selectivity and sensitivity to important hepatic receptors known to be modulated by environmental chemicals; importance in human hepatocyte functionality; and hepatotoxicity. […]
Structure (SMILES),outcome,AC50
Nc1cnn(-c2ccccc2)c(=O)c1Cl,inactive,–
CCOP(=S)(OCC)Oc1nc(Cl)n(C(C)C)n1,inactive,–
Nc1c(Cl)c(F)nc(OCC(=O)O)c1Cl,inactive,–
CC1(C)C(C(=O)OC(C#N)c2cccc(Oc3ccccc3)c2)C1(C)C (stereo not given),inactive,–
CS(=O)(=O)c1cc(C(F)(F)F)ccc1C(=O)c1cnoc1C1CC1,inactive,–
COCC(=O)N(c1c(C)cccc1C)C(C)C(=O)OC (stereo not given),inactive,–
Cc1cc(C)nc(Nc2ccccc2)n1,inactive,–
O=c1n(Cl)c(=O)n(Cl)c(=O)n1Cl,inactive,–
O=C(Nc1ccccc1-c1ccc(Cl)cc1)c1cccnc1Cl,inactive,–
OC(c1ccc(Cl)cc1)(c1ccc(Cl)cc1)C(Cl)(Cl)Cl,inactive,–
COP(=S)(OC)Oc1ccc([N+](=O)[O-])c(C)c1,inactive,–
COC(=O)N(C(=O)N1CO[C@@]2(C(=O)OC)Cc3cc(Cl)ccc3C2=N1)c1ccc(OC(F)(F)F)cc1,–,8.78 µM (active)
N#Cc1c[nH]cc1-c1cccc2c1OC(F)(F)O2,–,27.1 µM (active)
CCOc1cc(C(C)(C)C)ccc1C1COC(c2c(F)cccc2F)=N1 (stereo not given),inactive,–
COC(=O)c1c(C(F)F)nc(C(F)(F)F)c(C2=NCCS2)c1CC(C)C,inactive,–
Clc1cccc(C(Cl)(Cl)Cl)n1,inactive,–
COP(=O)(OC)O/C(C)=C/C(=O)N(C)C,inactive,–
CCOC(=O)C(C)OC(=O)c1cc(Oc2ccc(C(F)(F)F)cc2Cl)ccc1[N+](=O)[O-] (stereo not given),–,32.2 µM (active)
COc1cc(Cl)c(OC)cc1Cl,inactive,–
CCOc1nc(F)cc2nc(S(=O)(=O)Nc3c(Cl)cccc3Cl)nn12,inactive,–

Structure (SMILES),outcome,AC50
CCCCC(O)(Cn1cncn1)c1ccc(Cl)cc1Cl (stereo not given),inactive,–
COc1ccc(-c2ccccc2)cc1NNC(=O)OC(C)C,inactive,–
CCCCC(C#N)(Cn1cncn1)c1ccc(Cl)cc1 (stereo not given),inactive,–
CCN(CC)c1nc(C)cc(OP(=S)(OC)OC)n1,inactive,–
CC(C)=CC1C(C(=O)OCc2coc(Cc3ccccc3)c2)C1(C)C (stereo not given),inactive,–
CCOc1nc(C(Cl)(Cl)Cl)ns1,–,1.23 µM (active)
CC(C)Oc1cccc(NC(=O)c2ccccc2C(F)(F)F)c1,inactive,–
CC(C)N1C(=O)c2ccccc2NS1(=O)=O,inactive,–
COCC(C)N(C(=O)CCl)c1c(C)csc1C (stereo not given),–,74.1 µM (active)
COP(=S)(OC)SCn1nnc2ccccc2c1=O,inactive,–
CN=C=S,inactive,–
O=C1C2CC=CCC2C(=O)N1SC(Cl)(Cl)Cl (stereo not given),inactive,–
CCNC(=O)NC(=O)C(C#N)=NOC,inactive,–
CC1(C)CCC(=Cc2ccc(Cl)cc2)C1(O)Cn1cncn1 (stereo not given),inactive,–
C=CCOC(=O)C(C)(C)OC(=O)c1cc(-n2c(=O)cc(C(F)(F)F)n(C)c2=O)ccc1Cl,inactive,–
CC(C)C1(C)N=C(c2ncccc2C(=O)O)NC1=O (stereo not given),inactive,–
CSC(=O)c1c(C(F)F)nc(C(F)(F)F)c(C(=O)SC)c1CC(C)C,inactive,–
Cc1ccc(N=CN(C)C=Nc2ccc(C)cc2C)c(C)c1,inactive,–
CCCC(=NOCC)C1=C(O)CC(CC(C)SCC)CC1=O (stereo not given),inactive,–
CNC(=O)Oc1cccc2ccccc12,inactive,–
